# Rows were chosen to be rich in hits. Some 3.5% of all compounds tested hit in one or more screens of this group.
# GPR151 ag: activators of human GPR151, primary screen, cell-based, PathHunter beta-arrestin, luminescence; activation, % at 11.2 µM; AID 1508602, 2020; PathHunter beta-arrestin GPR151 cells; actives 1% (n = 650,000); G-protein coupled receptor 151 (Homo sapiens), Q8TDV0; in the data active = activation above about 4.9%;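 note: 0% = median of compound wells and 100% = cells with positive control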
# Target sequence (Q8TDV0 whole entry, looked up): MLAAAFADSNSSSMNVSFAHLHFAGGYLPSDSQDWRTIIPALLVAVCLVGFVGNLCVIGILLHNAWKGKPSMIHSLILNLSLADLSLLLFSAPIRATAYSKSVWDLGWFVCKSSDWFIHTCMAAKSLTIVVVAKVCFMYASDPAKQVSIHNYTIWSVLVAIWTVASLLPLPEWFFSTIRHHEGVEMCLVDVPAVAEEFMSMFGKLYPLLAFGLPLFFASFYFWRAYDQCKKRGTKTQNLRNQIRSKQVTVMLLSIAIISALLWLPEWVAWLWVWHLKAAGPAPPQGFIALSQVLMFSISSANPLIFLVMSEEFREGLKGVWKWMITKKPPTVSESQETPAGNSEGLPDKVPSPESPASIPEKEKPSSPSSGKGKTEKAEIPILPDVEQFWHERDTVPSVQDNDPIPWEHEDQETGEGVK
# MITF primary: MITF inhibitors, primary screen, biochemical, AlphaScreen, human | AlphaScreen MITF homodimerization, bead proximity signal | actives 0.91% (n = 650,000) | AID 1259374, 2018 | Microphthalmia-associated transcription factor (Homo sapiens), O75030 | inhibition, % at 2.6 µM; in the data active = inhibition above about 50%;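 note: 0% = vehicle wells with protein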
# FBW7 act: FBW7 E3 ligase activators, primary screen, biochemical, AlphaScreen, human. actives 0.13% (n = 650,000). AID 1259310, 2017. AlphaScreen FBW7–phospho-cyclin E peptide binding, activator screen. normalized activity (activation), % at 26.1 µM; in the data active = normalized activity above about 1.9%;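 note: purified mutant Fbw7 with reduced substrate affinity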
# TEAD-YAP inh: TEAD-YAP interaction inhibition, primary screen, TEAD-YAP interaction inhibitor project, luminescence, HEK-TIYL cells. actives 1.4% (n = 640,000). inhibition, % at 9.12 µM. TEAD-Gal4/YAP UAS-luciferase luminescence; in the data active = inhibition above about 32%;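 note: 0% = median of test compound wells and 100% = reference inhibitor wells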
# GPR151 conf act: GPR151 activators, triplicate retest, confirmation, cell-based, PathHunter beta-arrestin, luminescence | shares compounds with GPR151 ag | GPR151 PathHunter beta-arrestin cells, 90 min; % of EA-reagent control over plate median | activation, % at 11.2 µM | 6,700 tested, under 10 active;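 active = mean percent activation across replicates above the confirmation screen cutoff of 4.91%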
# GPR119 ag: GPR119 activators in beta-arrestin cells, counter-screen for GPR151 activator project, cell-based, PathHunter beta-arrestin, luminescence, triplicate; shares compounds with GPR151 ag; 90 min; 0 = compound-well median, 100 = enzyme-acceptor control; activation, % at 11.2 µM; actives 0.3% (n = 6,700);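 active = mean percent activation in the counterscreen above 29.09%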;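 note: counterscreen on off-target GPR119 to flag nonselective hits from the GPR151 activator screen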
# * hit, by the source's call; / = no result given; ! = not confirmed by another sample.
SMILES,GPR151 ag,MITF primary,FBW7 act,TEAD-YAP inh,GPR151 conf act,GPR119 ag
Cc1cnc(-c2c(C)nn(C)c2C)nc1NCCc1ccc(O)cc1,5.7*,1,0,-1,1,5
COC(=O)c1ccc2c(=O)n(CCc3ccc(S(N)(=O)=O)cc3)c(SCc3c(F)cccc3F)nc2c1,16*,23,0,0,0,1
Cc1nnc(C)c2c(C)n(C(C)c3ccccc3)c(C)c12 (stereo not drawn),-1,-5,0,-27,/,/
S=C(NCCN1CCOCC1)Nc1cccc2ccccc12,5.3*,2,0,-3,0,-10
COc1cccc2c1OC1(CCN(C(=O)Cc3ccc(F)cc3)CC1)OC2,2,4,0,0,/,/
c1cc(NCCN2CCOCC2)nc(-c2ccc(N3CCOCC3)nc2)n1,6.1*,11,0,6,0,3
FC(F)(F)c1ccc(NC2CCCCC2)nc1,0,7,1,12,/,/
Nc1nc(SCc2cn3cc(Br)ccc3n2)n[nH]1,7.6*,10,0,-8,0,-6
NC(=O)NC1NC(=O)NC1=O (stereo not drawn),5.7*!,8,1,-8,0,11
CC1CCCN(C(=O)C2CCN(Cc3ccccn3)CC2)C1 (stereo not drawn),3,18,0,4,/,/
CCc1cccc(NC(=O)/C=C/C(=O)O)c1,5.2*,-5,0,-1,0,-5
CCOC(=O)c1c(NC(=O)c2ccc(S(=O)(=O)N3CC(C)CC(C)C3)cc2)sc2c1CCCC2 (stereo not drawn),-1,-5,0,-7,/,/
CCCCOC(=O)Nc1ccc(S(=O)(=O)Nc2cccc([N+](=O)[O-])c2)cc1,5.3*,-1,0,-6,0,-2
CC(=O)N1CC(=O)N(OCN2C(=O)c3ccccc3C2=O)C1c1ccc(Cl)cc1Cl (stereo not drawn),0,1,0,13,/,/
COC(=O)CN1C(=O)S/C(=C/c2ccc(OCC(=O)O)c(Br)c2)C1=O,6.9*,10,0,1,0,-12
COc1ccc2c(CC(=O)OCc3c(C)noc3C)coc2c1,5.1*,0,0,9,-2,-10
CCN(CC)C(=O)CSc1nc2c(sc(=S)n2-c2ccccc2C)c(=O)n1-c1ccccc1,2,17,0,5,/,/
COCC(=O)N1CCCc2ccc(NS(=O)(=O)c3ccc(C)c(C)c3)cc21,0,17,0,15,/,/
CC(=O)Nc1ccc(S(=O)(=O)Nc2ccccc2C(C)C)cc1,5.9*,5,0,4,0,-14
Cc1cccc(-c2nsc(SCC(=O)OCc3ccccc3)n2)c1,-8,4,0,5,/,/
COc1ccc(N2C(=O)NC(=O)/C(=C\c3ccc(O)c([N+](=O)[O-])c3)C2=O)cc1,5.8*,22,0,3,-1,-5
O=C(O)CNc1ncnc2ccc(Br)cc12,-1,13,0,3,/,/
CCOc1ccccc1NC(=O)c1ccoc1C,5.9*,6,0,9,1,-7
O=C(Nn1c(SCc2cccc([N+](=O)[O-])c2)nc2ccccc2c1=O)c1ccccc1,2,9,0,-35,/,/
COc1cc(-c2nc(N3CCCC3)c3ccccc3n2)cc(OC)c1OC,1,2,0,-7,/,/
SMILES,GPR151 ag,MITF primary,FBW7 act,TEAD-YAP inh,GPR151 conf act,GPR119 ag
CC1(C)CC(OC(=O)CCN2CCCCC2)CC(C)(C)N1,2,-4,0,-5,/,/
COc1ccc(-n2c(O)c(C=Nc3cccc(N(C)C)c3)c(=O)[nH]c2=S)cc1,0,9,0,7,/,/
COc1ccc(/C=C2\N=C(c3ccccc3OC)OC2=O)c(OC)c1,6.5*,-3,0,-7,0,-2
O=C(COc1ccccc1Cl)NC(=S)Nc1ccc(C(=O)O)cc1,0,13,0,0,/,/
COc1ccc(-c2cnc(N3CCC4(CC3)OCCO4)nc2)cc1,0,5,0,-27,/,/
CN1CCN(CCCNC(=O)CCCNC(=O)Cn2cnc3sc4c(c3c2=O)CCCC4)CC1,6.0*,14,0,-4,0,0
O=C(Nc1c[nH]c(=O)[nH]c1=O)c1ccc(N2C(=O)C3C4C=CC(C4)C3C2=O)cc1 (stereo not drawn),6.7*,15,0,4,0,6
COc1cc(C=O)ccc1OC(=O)CC1SC(=O)NC1=O (stereo not drawn),0,-1,0,-1,/,/
CCCOC(=O)CN1C(=O)C2C3c4ccccc4C(c4ccccc43)C2C1=O (stereo not drawn),5.0*,16,0,4,-1,-15
O=S(=O)(NCC(c1ccco1)S(=O)(=O)c1ccc(F)cc1)c1cccs1 (stereo not drawn),11*,-5,0,3,0,-4
Cc1cc(F)ccc1C(=O)Nc1ccc(I)cc1,-1,7,0,-66,/,/
C=CCNC(=O)C(=O)NCC1OCCCN1S(=O)(=O)c1ccc(F)cc1C (stereo not drawn),7.3*,0,0,-3,0,-6
COc1cc(OC)c(C(=O)OC(C)C(=O)NC(N)=O)cc1OC (stereo not drawn),13*,6,0,-4,1,3
O=S(=O)(Nc1ccc(Cl)cc1F)c1cnc[nH]1,11*,3,0,-11,1,12
CC1(C)CC(NCc2ccco2)=CC(=C(C#N)C#N)C1,2,18,0,-2,/,/
Cc1ccc(N=Nc2sc3nc4c(c(=O)n(C)c(=O)n4C)n3c2O)cc1,-1,-11,0,8,/,/
O=C(CSc1nnc2ncccn12)N1CCN(C(=O)c2ccco2)CC1,2,5,0,-13,/,/
COc1ccc(NC(=O)COc2cccc(C)c2C)cc1,7.5*,3,0,-19,0,14
CCc1cccc(NC(=O)CCS(=O)(=O)c2ccc3c(c2)CC(C)N3C(=O)C2CC2)c1 (stereo not drawn),6.2*,8,0,12,1,-6
Cc1ccc(C)c(-c2cc(C(=O)NN3CCOCC3)c3ccccc3n2)c1,5.4*,-2,0,-2,-1,-10
COc1ccc2c(c1)-c1c(ssc1=S)C(C)(C)N2C(=O)c1cccc([N+](=O)[O-])c1,0,26,-1,-10,/,/
CN(C)C(C(=O)NC1CCCC1)c1ccc(Cl)cc1 (stereo not drawn),6.0*,-4,0,3,-1,-3

# High-throughput results (PubChem)
